This is an account of results in PubChem BioAssay (NCI).

Common to all, as to test: NCI-60 one-dose screen, 48 h (100 = growth as untreated, 0 = no growth, -100 = all killed)
Common to all, as to conditions: 10 µM unless noted

Assay [1] relates to EKVX NSCLC.
Assay [2] deals with SN12C renal.
For assay [3], the system named is UO-31 renal.
Assay [4] has as its system TK-10 renal.
Assay [5] concerns ACHN renal.
The test system of assay [6] is CAKI-1 renal.
Assay [7] concerns A498 renal.
The subject of assay [8] is CCRF-CEM leukemia.
Assay [9] has as its system MOLT-4 leukemia.
Assay [10] relates to SR leukemia.
Assay [11] deals with RPMI-8226 leukemia.
Assay [12] relates to OVCAR-5 ovarian.
Assay [13] deals with SK-OV-3 ovarian.
Assay [14] concerns IGROV1 ovarian.
Assay [15] relates to OVCAR-3 ovarian.
Assay [16] relates to HS 578T breast.
In assay [17] the test system is NCI/ADR-RES ovarian.
The test system of assay [18] is OVCAR-4 ovarian.
The subject of assay [19] is OVCAR-8 ovarian.

The panel holds about 83,000 compounds, 20% with a hit somewhere; the sample as a whole holds those more often.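 Plates (96-well) were seeded with cells, treated with compound at one concentration, and incubated for 48 hours before percent growth was determined.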 Values without a mark were called inactive. Activity calls are given as the source filed them. The calls were made as follows: active = growth percent below 10; inactive = the rest.

For the compound `CC(/C=N/NC(=O)c1cc(-c2ccco2)[nH]n1)=C\c1ccccc1`, the growth is 89.2% in assay [1]; 95% in assay [2]; 96.8% in assay [3]; 123% in assay [4]; 93.1% in assay [5]; 80.8% in [6]. Further, the growth was 110% in assay [7]; 92.3% in assay [8]; 96.6% in assay [9]; 88.7% in [10]; 84.7% in assay [11]; 96.9% in assay [12]. Moreover, the growth in assay [13] is 97.4%; in assay [14], 107%; in assay [15] it was 107%; in assay [16] it was 30.3%; in assay [17] it was 97.8%.
As to `N[C@@H]1CCC[C@H]1NCCCCN1C(=O)c2cccc3cccc(c23)C1=O`, the growth in assay [1] was 85.6%; in assay [2] it was 73.7%; in assay [3], 56.2%; in assay [4] it was 76.6%; in assay [5], 52.9%; in assay [6], 81.3%. The growth was 34.8% in assay [7]; 98.4% in assay [8]; 30.8% in assay [9]; 18.1% in assay [10]; 77.7% in [11]; 80.9% in assay [12]. Moreover, the growth in assay [18] was 47.2%; in assay [13], 96.9%; in assay [14] it was 59.9%; in assay [15], 69.9%; in [16] it was 71.8%; in [17] it was 82.4%.
As for `CC(=O)Nc1nccs1`, the growth was 92.2% in assay [1]; 97.2% in assay [2]; 84.7% in [3]; 99.9% in assay [4]; 98.1% in assay [5]; 101% in assay [6]. Moreover, the growth in [7] is 73.6%; in assay [9], 103%; in assay [10], 111%; in [11], 102%; in assay [19], 103%; in [12], 84.3%. In addition, the growth in assay [18] was 117%; in assay [13] it was 98.8%; in [14], 94.7%; in assay [15], 99.6%; in assay [16] it was 91.7%; in [17] it was 94.3%.
`COc1ccc(-c2cncnc2N)cc1OC`: the growth was 109% in assay [2]; 101% in [3]; 111% in assay [4]; 104% in [5]; 101% in assay [6]; 87.8% in assay [7]. The growth is 95.9% in [8]; 105% in assay [9]; 102% in [10]; 96.8% in [11]; 110% in assay [12]; 108% in [18]. In addition, the growth is -40.5% (active) in assay [13]; 111% in assay [14]; 115% in [15]; 107% in assay [16]; 105% in [17].
With `COC(=O)CCCNC(=O)C(=O)c1c(O)c(O)c(C(C)C)c2cc(C)c(-c3c(C)cc4c(C(C)C)c(O)c(O)c(C(=O)C(=O)NCCCC(=O)OC)c4c3O)c(O)c12`, the growth was 2.47% (active) in assay [1]; 16.6% in assay [2]; 7.48% (active) in [4]; 3.45% (active) in assay [5]; 32.7% in [6]; -7.28% (active) in [7]. Moreover, the growth is 16.1% in assay [8]; 8.94% (active) in [9]; 17.1% in assay [11]; -15.1% (active) in assay [19]; 4.86% (active) in assay [12]; -3.33% (active) in assay [18]. For the same compound, the growth in assay [13] was -4.94% (active); in [14], 18.2%; in assay [15] it was 4.88% (active); in assay [16], 12.2%; in assay [17], 9.74% (active).
For the compound `CN(C)c1ccc2cc(-c3ccccc3F)c(N)nc2c1`, the growth was 31.1% in [1]; 54.9% in [2]; 34% in assay [3]; 34.6% in assay [4]; 41.2% in [5]; 37.5% in assay [6]. Moreover, the growth in [9] is 35.1%; in assay [10], 6.09% (active); in assay [11], 25.2%; in [19], 22.6%; in assay [12] it was 68.7%; in assay [18] it was 32.8%. The growth in assay [13] was 28.9%; in [14] it was 40.9%; in assay [15] it was 3.93% (active); in [16] it was 28.9%; in [17] it was 1.98% (active).
For `O=C1NCC(=O)N(Cc2ccco2)[C@H]1Cc1ccccc1`, the growth is 89.2% in [1]; 98.1% in assay [2]; 99.8% in assay [3]; 85.5% in assay [4]; 105% in [5]; 97.4% in [6]. The growth in [7] was 52.9%; in [8], 103%; in assay [9], 102%; in assay [10] it was 92.6%; in assay [11], 104%; in assay [19] it was 105%. Besides, the growth in assay [12] was 106%; in assay [13] it was 96.7%; in [14], 109%; in [15] it was 110%; in [16] it was 89%; in assay [17], 104%.
Take `O=C(CC1Sc2ccccc2NC1=O)NNc1ccc(F)cc1` (configuration not stated): the growth in assay [1] is 75.9%; in assay [2], 89.5%; in assay [3] it was 48.4%; in assay [4], 121%; in [5], 56.4%; in [6] it was 69%. The growth is 91.7% in [7]; 7.39% (active) in [8]; 45.8% in [9]; 83.5% in [10]; 78.7% in [11]; 76.3% in assay [12]. For the same compound, the growth was 72% in [18]; 92.5% in assay [13]; 70.3% in assay [14]; 84.8% in assay [15]; 82.4% in [16]; 44.1% in [17].
For `COc1ccc(-c2cc(-c3cc(OC)ccc3O)[nH]c(=O)c2C#N)cc1`, the growth is 96% in assay [1]; 44.1% in assay [3]; 76.1% in assay [4]; 81% in assay [5]; 37.5% in assay [7]; 46.3% in assay [8]. The growth in assay [9] was 32%; in assay [10], 10.1%; in assay [11] it was 56.4%; in [19], 64.3%; in assay [12] it was 119%; in assay [18], 80.5%. Also, the growth in assay [13] was 63.5%; in assay [14], 71.6%; in [15] it was 27.5%; in [16], 36.6%; in assay [17], 52.7%.
As to `CCNCCNc1cc(-c2ccc(F)cc2)c(C#N)c2nc3ccccc3n12`, the growth in assay [1] is 78.4%; in assay [2], 70.9%; in assay [3] it was 39.9%; in assay [4], 87.5%; in assay [5], 9.08% (active); in assay [6], 71.2%. In addition, the growth in assay [7] is -9.7% (active); in assay [8] it was 27.1%; in assay [10] it was -23% (active); in assay [11] it was 36.4%; in assay [19] it was 42.2%; in assay [12], 89.9%. Besides, the growth in assay [13] is 94.5%; in assay [14], 60.4%; in assay [15], 0.676% (active); in [16] it was 64.2%; in [17], 55.4%.
On to `NC(=O)CC1(O)C=C(Br)C(=O)C(Br)=C1`, for which the growth was 91.4% in assay [1]; 117% in [2]; -53.6% (active) in [3]; 17.1% in [4]; -59.4% (active) in assay [5]; -10.2% (active) in [6]. For the same compound, the growth in assay [8] was -45% (active); in assay [11], -31.3% (active); in assay [19], 95.9%; in [12] it was 70.2%; in [18], 34.7%; in [13] it was 99.1%. Also, the figures for the growth in assay [14] and in assay [15] were 82.2% and -9.94% (active), respectively.
In the case of `CC/C=C/[C@@H]1C=C[C@@H]2CCC[C@H]2[C@@H]1CC[C@H](O)[C@H](C)N`, the growth is 82.3% in [1]; 41.1% in assay [2]; -80% (active) in assay [3]; 8.1% (active) in assay [4]; -56.8% (active) in assay [5]; 82.1% in assay [7]. In addition, the growth in assay [8] was -44% (active); in assay [9] it was -47.2% (active); in assay [10], -40.1% (active); in assay [11] it was -50.2% (active); in [12], -29% (active); in assay [18] it was 32.8%. Besides, the growth in [13] was -15.9% (active); in assay [14], 1.42% (active); in assay [15], -64.8% (active); in assay [16], -44.3% (active); in assay [17], -33.4% (active).
In the case of `O=C1CSC(c2ccc(O)cc2)N1c1nnc(Cn2cnnc2)o1` (configuration not stated), the growth in assay [1] was 99.1%; in assay [2], 85.9%; in [3], 91.9%; in assay [4], 131%; in [5] it was 108%; in assay [6] it was 79.4%. Also, the growth was 99.9% in [7]; 49.1% in assay [8]; 58.7% in [9]; 3.17% (active) in [10]; 62% in assay [11]; 96.1% in assay [12]. Moreover, the growth in assay [18] is 88.6%; in [13] it was 112%; in assay [14], 104%; in assay [15], 15.2%; in assay [16], 64.7%; in assay [17] it was 92.2%.
With `OC(COc1cccc2ccccc12)CN1CCN(c2ccccc2)CC1` (configuration not stated), the growth was 103% in assay [1]; 82.2% in [3]; 104% in assay [4]; 104% in assay [5]; 47% in assay [6]; 95.5% in assay [7]. The growth was 107% in [9]; 100% in assay [19]; 102% in assay [12]; 91.9% in assay [18]; 93.7% in assay [13]; 122% in assay [14]. Moreover, the growth is 105% in [15], 107% in assay [16] and 98% in assay [17].
For `Clc1ccc(-c2nnc(-c3ccco3)o2)cc1`, the growth is 100% in assay [1]; 82.6% in assay [2]; 84.4% in [3]; 120% in assay [4]; 100% in [5]; 73.3% in assay [6]. For the same compound, the growth in [7] is 103%; in [8] it was 87.4%; in assay [9], 90.1%; in assay [10], 89.7%; in assay [11], 93.8%; in assay [12] it was 82.4%. The growth in assay [18] is 95.4%; in assay [13] it was 102%; in assay [14], 93.8%; in [15] it was 107%; in assay [16], 107%; in [17], 104%.
Regarding `CN(C)c1ccc(/C=C/c2c(F)cccc2F)cc1`, the growth in assay [1] was 76.2%; in [2], 98.2%; in assay [3], 55.6%; in [4] it was 109%; in [5], 92.7%; in [6], 94.6%. The growth is 77.2% in assay [7]; 101% in assay [8]; 97.4% in [9]; 93.7% in [10]; 95.8% in [11]; 99.7% in assay [19]. In addition, the growth is 104% in [12]; 90.3% in [18]; 89.3% in assay [13]; 59.7% in assay [14]; 98% in assay [15]; 92.6% in assay [17].
As to `O=C1Nc2ccccc2SC1c1ccccc1Cl` (configuration not stated), the growth in assay [1] is 95.2%; in assay [2], 108%; in [3], 103%; in assay [4], 88.7%; in [5] it was 115%; in assay [6], 71.9%. Further, the growth is 96.3% in assay [7]; 83.9% in [8]; 86.4% in [9]; 10.4% in assay [10]; 75% in assay [11]; 98.1% in assay [12]. In addition, the growth is 80.4% in [18]; 114% in [13]; 101% in [14]; 83% in [15]; 80.4% in assay [16]; 101% in assay [17].
